Consider 14 compounds from PubChem BioAssay (NCI).

This is part of a sample that, as a whole, favours compounds with a hit. Of some 83,000 tested, about 20% had one in any assay.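 Each cell line was grown in a 96-well plate and treated with one concentration of compound for 48 hours. Values below 10 were considered active.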 Unmarked numbers belong to inactive results. Calls of active or inactive are those of the source.

Among the test systems are T-47D breast; BT-549 breast; MDA-MB-435 melanoma; SW-620 colon; MCF7 breast; HCT-116 colon; HCC-2998 colon; KM12 colon.
What all share (assay): NCI-60 one-dose screen, 48 h (100 = growth as untreated, 0 = no growth, -100 = all killed)
What all share (settings): 10 µM unless noted

Regarding `COc1cc2nc(Cl)nc(Nc3ccc(S(=O)(=O)Nc4nccs4)cc3)c2cc1OC`, the growth in the assay on T-47D breast was 94.3%; with BT-549 breast, 95.1%; with MDA-MB-435 melanoma, 106%; in the assay on SW-620 colon it was 105%; in the assay on MCF7 breast it was 103%; in the assay with HCT-116 colon it was 95%. Further, the growth is 72.9% in the assay with HCC-2998 colon and 112% in the assay on KM12 colon.

As for `Cc1ccc(NCCN(C)C)c2c(=O)c3ccccc3sc12`, the growth was 22.3% in the assay on T-47D breast; 76.6% with BT-549 breast; 13.2% with MDA-MB-435 melanoma; 8.96% (active) in the assay with SW-620 colon; 0.259% (active) with MCF7 breast; 10.2% in the assay with HCT-116 colon. Further, the values for the growth with HCC-2998 colon and with KM12 colon were -16.2% (active) and 23.3%, respectively.

Consider `O=C(COc1ccc(/C=C2\Oc3ccccc3C2=O)cc1)Nc1nc2ccccc2s1`, for which the growth in the assay on T-47D breast was 91.4%; in the assay with BT-549 breast, 46.2%; in the assay with MDA-MB-435 melanoma it was 65%; with SW-620 colon it was 96.3%; in the assay with MCF7 breast it was 120%; in the assay on HCT-116 colon, 87.3%. In addition, the growth in the assay with HCC-2998 colon was 107%; with KM12 colon it was -28.7% (active).

On to `Nc1nc(N)c2c(n1)NC(c1ccccc1)C1CCc3ccccc3C1=N2` (configuration not stated), for which the growth in the assay on T-47D breast was 30.7%; in the assay with BT-549 breast, 39%; in the assay with MDA-MB-435 melanoma, 28.4%; with SW-620 colon, 58.9%; in the assay with MCF7 breast it was 18.7%; in the assay on HCT-116 colon it was 26.1%. The growth with HCC-2998 colon is 65.4%; with KM12 colon, 39.1%.

In the case of `CC(C)(C)CC(C)(C)Nc1c(-c2ccncc2)nc2cnccn12`, the growth is 86.1% in the assay with T-47D breast; 98.6% in the assay on BT-549 breast; 99.2% in the assay on MDA-MB-435 melanoma; 106% with SW-620 colon; 96.5% in the assay on MCF7 breast; 90.1% in the assay on HCT-116 colon. The figures for the growth in the assay on HCC-2998 colon and in the assay with KM12 colon were 116% and 98.1%, respectively.

As for `CCN1C(=O)N(CC)C2C1NN=c1s/c(=C\c3cccs3)c(=O)n12` (configuration not stated), the growth was 60.6% in the assay on T-47D breast; 19.8% in the assay with BT-549 breast; -31.8% (active) in the assay with MDA-MB-435 melanoma; 20.9% in the assay on SW-620 colon; 19.9% in the assay on MCF7 breast; 15.4% in the assay on HCT-116 colon. Besides, the growth is 21% with HCC-2998 colon and 19.8% in the assay with KM12 colon.

Regarding `O=C(N/N=C/C=C/c1ccc([N+](=O)[O-])o1)c1cc2ccccc2cc1O`, the growth with T-47D breast was -65.5% (active); in the assay on BT-549 breast, -9.91% (active); with MDA-MB-435 melanoma, -24.2% (active); in the assay with SW-620 colon it was -75.6% (active); in the assay with MCF7 breast it was -61.3% (active); in the assay with HCT-116 colon, -92.8% (active). In addition, the growth in the assay on HCC-2998 colon is -100% (active); with KM12 colon, -67.3% (active).

For the compound `Cc1c2c(c(C)c3c1oc1cc(O)ccc13)C(=O)N(CCN1CCCCC1)C2=O`, the growth in the assay with T-47D breast was 91.1%; in the assay with BT-549 breast, 97.7%; in the assay on MDA-MB-435 melanoma, 93.3%; with SW-620 colon it was 67.8%; in the assay with MCF7 breast, 90.3%; with HCT-116 colon, 67.4%. Moreover, the growth in the assay with HCC-2998 colon was 93.6%; in the assay with KM12 colon it was 83.9%.

On to `COc1ccc(NC(=O)CSc2nc(C)c(C(C)=O)n2-c2ccc(Cl)cc2)cc1`, for which the growth was 80.5% in the assay with T-47D breast; 80.4% in the assay on BT-549 breast; 89% in the assay with MDA-MB-435 melanoma; 96.1% in the assay with SW-620 colon; 92.9% in the assay with MCF7 breast; 81.3% in the assay on HCT-116 colon. Further, the growth in the assay on HCC-2998 colon was 90.3%; in the assay with KM12 colon, 95.5%.

Take `CN(C)CC1=NC2SC=C(c3ccccc3)C2C(=O)N1CC#N` (configuration not stated): the growth is 86.8% in the assay with T-47D breast; 118% with BT-549 breast; 95.3% in the assay with MDA-MB-435 melanoma; 104% in the assay with SW-620 colon; 121% with MCF7 breast; 103% in the assay on HCT-116 colon. The growth in the assay on HCC-2998 colon was 97.5%; in the assay with KM12 colon, 101%.

Regarding `CCN(CC)CCCC(C)Nc1c2ccc(Cl)cc2nc2ccc(O)cc12` (configuration not stated), the growth in the assay on T-47D breast is 49.7%; with BT-549 breast, 64.8%; with MDA-MB-435 melanoma, 27%; with SW-620 colon, 24.5%; with MCF7 breast it was 6.22% (active); with HCT-116 colon, 14.8%. The growth is 25.4% in the assay on HCC-2998 colon and 30.4% with KM12 colon.

`O=c1c2c3c(sc2n2c(-c4cc(-c5ccccc5)nn4-c4ccccc4)nnc2n1Cc1ccccc1)CCCC3`: the growth with T-47D breast is 72.5%; in the assay with BT-549 breast, 97.4%; with MDA-MB-435 melanoma, 85.2%; in the assay with SW-620 colon, 83.2%; in the assay on MCF7 breast, 68.3%; in the assay on HCT-116 colon it was 55.4%. The growth in the assay on HCC-2998 colon is 98.8%; in the assay with KM12 colon, 84.1%.

`Cn1c(-c2c(N)n(Cc3cccnc3)c3nc(C#N)c(C#N)nc23)nc2ccccc21`: the growth in the assay on T-47D breast was 92.1%; in the assay on BT-549 breast, 115%; in the assay with MDA-MB-435 melanoma, 89.3%; in the assay with SW-620 colon, 95.3%; with MCF7 breast it was 103%; with HCT-116 colon, 44.5%. The growth is 100% in the assay on HCC-2998 colon and 82.8% with KM12 colon.

`COc1cc(/C=N/NC(=O)Cn2c(C(C)C)nc3ccccc32)ccc1O`: the growth with T-47D breast was 94%; with BT-549 breast, 100%; with MDA-MB-435 melanoma, 100%; with SW-620 colon, 95.7%; in the assay on MCF7 breast it was 95.1%; in the assay on HCT-116 colon, 82.4%. The growth was 103% in the assay on HCC-2998 colon and 97.6% in the assay on KM12 colon.
